Screen size: about 4,800 compounds; about 420 (8.8%) showed an effect of 50% or more. For the sample, strong results were picked, then their nearest neighbours and some compounds at random.

The test relates to Plasmodium falciparum. In words: Confirmatory screen in NF54 nanoGlo assay, in single point, at 2uM, 72h. It is filed as functional, Erythrocyte. To be noted: timepoint 72 hour.
What is called % Inhibition is the drop in the measured response relative to a control, in per cent. As for `Cc1nc2ccccc2n1CC1CCCN1C(=O)C1CCc2cccnc21` (centres undefined), the “% Inhibition” value is -7%.
Under `c1ccc2c(c1)ccc1oc(-c3ccn[nH]3)cc12` stands -5%.
As to `CCC[C@@]1(C)C(=O)NCCN1Cc1nnc(-c2ccc(Cl)cc2)n1C`, the “% Inhibition” value came out at -10%.
Regarding `CN1CCC2C(CCN2C(=O)Nc2ccc(Cl)c(C(F)(F)F)c2)C1` (centres undefined), the “% Inhibition” value was 2%.
As for `Cn1ccc2cccc(NC(=O)N3CC(C)(CO)C3)c21`, the “% Inhibition” value is 1%.
With `Cc1cc(C)cc(Nc2nc(C)cc(=O)n2CC(=O)N2CCN(c3ccc(F)cc3)CC2)c1`, the “% Inhibition” value stood at -1%.
For `CC(C)(CC(=O)O)CC(=O)Nc1ccc(Cc2nnc3ccccn23)cc1` the value was -4%; for `CN1CCN(Cc2cc3cc4c(cc3nc2-c2ccc(Cl)cc2)OCO4)CC1=O`, 53%; for `COc1ccc2[nH]c(-c3nnc(Cn4c(C)cc5ccccc54)s3)cc2c1`, 2%.
For the compound `COc1ccc(COC(=O)c2cccnc2C)cn1`, the “% Inhibition” value turned out to be -9%.
Consider `Cc1cccc(C)c1OCC(=O)Nc1ccc(-c2nc3cc4ccccc4cc3[nH]2)cc1`, for which the “% Inhibition” value is on record as 10%.
In the case of `Cc1noc(C)c1CN1CCNC(=O)CC1`, the “% Inhibition” value was -11%.
Turning to `CCNc1nc(C)cc(Nc2ccc(NC(=O)c3cc(C)ccc3C)cc2)n1`, the “% Inhibition” value is 98%.
Under `COC[C@@H]1CCCN1c1ccc2c(c1)CNCC(=O)N1CC[C@@H](CC(=O)NCCN3CCOCC3)[C@@H](/C=C/CO2)C1` stands -13%; under `Cc1nn(C)c2c(N3CCc4ccccc4C3)nc(C3CC3)nc12`, -7%.
Regarding `CC[C@H](C)N1CCN(Cc2cccc(Oc3ccccc3)c2)CC1`, the “% Inhibition” value is reported as -6%.
Under `Cc1ccc(/N=C(/Nc2ccc(Br)cc2)c2cc(C(C)(C)C)c(O)c(C(C)(C)C)c2)cc1` stands -15%; under `CCOC(=O)c1cnc(N2CCCC2)nc1C1CCN(C(=O)OC(C)(C)C)CC1`, -2%; under `CC1(C)C(NCC(O)COc2ccc(F)c(F)c2)[C@@H]2CCC[C@@H]21` (some centres undefined), 72%.
On to `CC(C)c1ccc(-c2nn3c(C4CCN(S(C)(=O)=O)CC4)nnc3s2)cc1`, for which the “% Inhibition” value was -20%.
Regarding `COc1ccc(CNC(=O)c2cc(C(=O)c3ccc(F)cc3)c[nH]2)cc1`, the “% Inhibition” value is -11%.
`Brc1cncnc1NC1CC1`: the “% Inhibition” value was found to be 2%.
In the case of `CCCN1CC(=O)N(c2ccc(C)cc2)[C@@H]2CS(=O)(=O)C[C@@H]21`, the “% Inhibition” value was determined as 4%.
On to `CCOC[C@@H](O)CN(Cc1c(C)nn(-c2ccccc2)c1Oc1cccc(C)c1)C1CC1`, for which the “% Inhibition” value is 10%.
Regarding `COc1ccc(-n2nc(C(=O)N3CCN(c4ccccc4)CC3)c(=O)cc2OC)cc1`, the “% Inhibition” value is reported as -5%.
As to `CC1(C)C(=O)NCCN1C(=O)c1cccc2ccccc12`, the “% Inhibition” value is given as 5%.
As to `O=C(Nc1onc2c1CCC2)c1ccc2ccccc2c1`, the “% Inhibition” value is recorded as 45%.
With `Cn1cc(-c2nn(S(=O)(=O)c3ccccc3)c(-c3cnn(C)c3)c2Cl)cn1`, the “% Inhibition” value is 2%.
For `CCc1ncoc1C(=O)NCC(F)(F)c1cc(F)cc(F)c1` the value was -10%.
In the case of `CN(CCNC(=O)CCc1cn(-c2ccccc2)nc1-c1ccc2c(c1)OCO2)C1CCCCC1`, the “% Inhibition” value is on record as 52%.
Take `CCC(=O)Nc1nc2ccc(NS(=O)(=O)Cc3ccccc3)cc2s1`: the “% Inhibition” value is recorded as -5%.
For `CC(C)(C)C(=O)Nc1cc(Br)c(O)c(Br)c1` the value was 3%; for `COc1cc(NC(=O)c2cc(-c3cccc4ccccc34)[nH]n2)cc(OC)c1OC`, 10%; for `CCCN(CCC)CCN1C(=O)[C@@H]2C(C(=O)Nc3cc(Cl)cc(Cl)c3)[C@@H]3C=C[C@]2(O3)C1C(=O)NC1CCCCC1` (some centres undefined), -3%.
With `Cc1nc(Cn2nnc(NC(=O)c3cccc(F)c3)c2C)no1`, the “% Inhibition” value was 1%.
With `COc1nc2ncnc(OC)c2nc1C#N`, the “% Inhibition” value was 3%.
For `CCc1ccc(NC(=O)[C@@H]2CCn3c(C(=O)c4ccccc4)ccc32)cc1` the value was 1%; for `Cc1ccc(NC(=O)Cn2cnc3nc(N(C)Cc4ccccc4)sc3c2=O)c(Br)c1`, -14%.
For `O=S(=O)(NC1CCCCC1)c1ccc(Cl)c(S(=O)(=O)NC2CCCCC2)c1` the value was 0%; for `CCCc1ccc(Cl)c(S(=O)(=O)Nc2nnc(C3CC3)o2)c1`, 2%.
Turning to `CC[C@H]1Cn2c(C(=O)NCc3ccc(C)o3)cc3cccc(c32)O1`, the “% Inhibition” value was -11%.
For `Cc1ccc2c(c1)[C@@H](O)C[C@@H](C)N2C(=O)c1ccco1`, the “% Inhibition” value came out at -7%.
For `COc1ccc2[nH]c3c(c2c1)CCN(C(=O)c1ccc(C)c(C)c1)[C@@H]3c1ccccc1OC` the value was 84%; for `CCc1ccc(/C=C/c2c[nH]c3ccccc23)[n+](CC)c1`, 89%; for `Cn1cccc1C(=O)NC1CCN(c2ccc(Cl)c(C#N)n2)CC1`, -5%.
For `O[C@H]1CNCC[C@@H]1Nc1cc(-c2ccccc2)nc2ccccc12` the value was 46%; for `NC(=O)C(=O)Nc1ccccc1C(F)(F)F`, -8%; for `CC(C)c1cc(=O)[nH]c(-n2nc(C3CC3)cc2NC(=O)COc2ccc3ccccc3c2)n1`, 70%.
In the case of `O=C(O)C1C2C=CC(O2)C1C(=O)NC1CCCc2ccccc21` (centres undefined), the “% Inhibition” value was -4%.
`COCCCN(Cc1c(C)nn(-c2cccc(F)c2)c1N1CCN(C)CC1)S(=O)(=O)c1ccc2ccccc2c1`: the “% Inhibition” value is listed as 7%.
Take `COC(=O)[C@@H](NC(=O)NC1CCCCC1)C(C)(C)C`: the “% Inhibition” value is reported as -2%.
Consider `COc1cc(NC(=O)CN2C(=O)N[C@](C)(c3ccc4c(c3)OCCO4)C2=O)c(OC)cc1Cl`, for which the “% Inhibition” value was 2%.
For the compound `CCCn1cc(CNc2nnc(C(C)(C)C)o2)cn1`, the “% Inhibition” value was determined as -5%.
`Cc1c(-c2ccc(F)cc2)[nH]c2ccc(CNc3nccc(N(C)C)n3)cc12`: the “% Inhibition” value is reported as 29%.
Take `Cc1cc(=O)[nH]c(-n2nc(C3CC3)cc2NC(=O)C(C)(C)Oc2ccc(Cl)cc2)n1`: the “% Inhibition” value is reported as 85%.
Regarding `Cc1cccc(C(=O)Nc2c(C#N)c(-c3ccccc3)c(-c3ccccc3)n2Cc2ccccc2)c1`, the “% Inhibition” value worked out at 3%.
With `CN(C)c1ccc(C(=O)N[C@@]2(C)CCS(=O)(=O)C2)cc1`, the “% Inhibition” value is -6%.
Under `O=C(CN1CCOC2CCCCC21)N1CCOC2CCCCC21` (centres undefined) stands -9%; under `CNC(=O)c1cc(Br)cnc1NC`, 3%.
With `COc1ccc(C2=NC3(CCN(Cc4ccccc4)CC3)N[C@H](c3cc(Cl)ccc3O)C2)cc1`, the “% Inhibition” value was 24%.
Under `COc1nn(C)cc1C(=O)N1CCC[C@H](Oc2cccnn2)C1` stands 1%; under `Cn1n[n+](CC(=O)Nc2ccccc2Cl)c2ccccc21`, -5%.
Consider `Cc1ccc(NC(=O)Cn2c(=O)n(Cc3ccco3)c(=O)c3ccccc32)c(C)c1`, for which the “% Inhibition” value is recorded as -12%.
Under `CC(O)CC(C)(C)CNC1CCCc2occc21` (centres undefined) stands -12%.
For `COc1ccc(C(=O)N2c3ncnn3C(c3ccccc3)CC2c2ccc(C)cc2)cc1OC` (centres undefined) the value was 78%; for `O=C(C[C@@]1(O)C(=O)N(Cc2ccc(Cl)cc2Cl)c2ccccc21)c1ccccn1`, -10%; for `Cc1ccc2nc(-c3cccc(NC(=O)c4ccc5c(c4)OCO5)c3)oc2c1`, -12%.
For `Cc1cc2[nH]ncc2cc1NC(=O)c1ccco1`, the “% Inhibition” value is recorded as -8%.
Under `Cc1ccc(C2=C[C@@H](c3ccc(Cl)cc3)n3nc(NC(=O)c4ccccc4)nc3N2)cc1` stands 94%.

Values taken from ChEMBL document CHEMBL4888484, “Replenishing the malaria drug discovery pipeline: Screening and hit evaluation of the MMV Hit Generation Library 1 (HGL1) against asexual blood stage Plasmodium falciparum ,using a nano luciferase reporter read-out” (2022).
